This is part of a sample that, as a whole, favours compounds with a hit. Of some 79,000 tested, about 15% had one in any assay. The source made the active and inactive calls. Rule as the data show it: active = growth inhibition above about 70%; inactive = the rest.

This test in a line: NCI Yeast Anticancer Drug Screen. Data for the mlh1 rad18 strain (AID 175). The note with it: S. cerevisiae mlh1 rad18 strain growth inhibition; at 50.0 µM; stronger effect = higher value. How it is done:
Growth inhibition of yeast strains with defined genetic alterations is measured as a screen for potential anti-cancer activity. Selected strains with alterations in DNA damage repair or cell cycle control were exposed to compounds and growth inhibition was measured relative to vehicle treated controls. The strain used in this assay is mlh1 rad18
Take `CCOC(=O)c1c(Br)c(-c2ccc([N+](=O)[O-])cc2)c(Br)n1C`: the growth inhibition is -5.2% (inactive).
As for `CC(C)=NC(C(=O)O)C(C)(C)S` (stereo not given), the figure is -17.1% (inactive).
As for `CCCCCCCCCC(=O)N/N=C/c1ccco1`, the figure is 78% (active); as for `CC(C)NC(=O)C(C(C)C)C(C)(C)C` (stereo not given), -2.15% (inactive).
As for `CCN(CC)CCOc1cc(C)ccc1C(C)C`, the figure is 26.4% (inactive); as for `OCCO`, -30.6% (inactive); as for `OCC1=C(CO)CC=CC1`, 28.6% (inactive).
For the compound `CC(=O)OCC(=O)[C@@]1(O)CC[C@H]2[C@@H]3CCC4=CC(=O)CC[C@]4(C)[C@H]3C(=O)C[C@@]21C`, the growth inhibition is -21.3% (inactive).
As for `CC(O)/C=C/C(CCC(C)CO)C(C)C` (stereo not given), the figure is -16% (inactive).
Take `CCCCOC(=O)C(C)OC(=O)/C=C\C(=O)OC(C)C(=O)OCCCC` (stereo not given): the growth inhibition was 15.9% (inactive).
Turning to `COc1cc2c(cc1C(C)c1ccc(OCc3ccccc3)cc1)OCO2` (stereo not given), the growth inhibition was 9.65% (inactive).
As to `CCc1cccc(C(C)(C)C)c1NC(=S)NC=C(C#N)C#N`, the growth inhibition is 45.8% (inactive).
As for `N=C(N)n1ncc2c1CCCC2=O`, the figure is 1.75% (inactive); as for `c1ccc(CCCCc2ccccn2)cc1`, 25% (inactive); as for `N#C/C(=N\NC(=O)c1cccc(C(=O)N/N=C(\C#N)c2ccccc2Cl)n1)c1ccccc1Cl`, 4.2% (inactive).
As for `CC(C)(C)c1cc(CCC(=O)Nc2ccc(Cl)cc2)[nH]c(=S)n1`, the figure is -14.8% (inactive); as for `CC(=O)SCCCCl`, -11.3% (inactive).
As for `OC(c1ccccc1)C(Cl)c1ccccc1` (stereo not given), the figure is 19.8% (inactive); as for `O=C(O)c1ccccc1NC(=O)C1CCCCC1`, 14.5% (inactive).
For the compound `Brc1ccc(/C=C/c2ccnnc2)cc1`, the growth inhibition was 34.4% (inactive).
In the case of `CC(=O)Cc1nc(N)nc(Nc2ccc(Cl)c(Cl)c2)n1`, the growth inhibition is -20.5% (inactive).
As for `O=S(=O)(OI(O)CC(F)(F)F)C(F)(F)F`, the figure is 39.5% (inactive); as for `O=C(OCCNC1CCCCC1)c1ccc([N+](=O)[O-])cc1`, 11.3% (inactive); as for `O=c1[nH]c2cc(Cl)c([N+](=O)[O-])cc2c2ccc(Cl)cc12`, 8.05% (inactive).
As for `CC(c1ccccc1)C(O)S(=O)(=O)O` (stereo not given), the figure is -0.35% (inactive).
As for `CC(=O)c1ccc(C)c([N+](=O)[O-])c1`, the figure is -0.6% (inactive); as for `O=C(O)/C=C\C(Cl)(Cl)Cl`, -13.4% (inactive); as for `O=S(=O)(OCCCC1CC2C=CC1C2)c1ccc(Br)cc1` (stereo not given), 2.45% (inactive).
Take `NC(=O)NC(=O)OCC(F)(F)C(F)(F)C(F)(F)C(F)(F)C(F)(F)C(F)(F)C(F)(F)F`: the growth inhibition was 6.85% (inactive).
As for `COc1ccc(C(O)C(NCCO)c2ccccc2)cc1` (stereo not given), the figure is 7.85% (inactive); as for `Cn1cc(-c2ccc3c4ccccc4n(C)c3c2)c2ccccc21`, 2.15% (inactive); as for `COC(=O)c1cc(-c2ccc3ccccc3c2)[nH]c(=O)c1C#N`, 67.3% (inactive).
Consider `c1ccc(-c2oc3ccc4ccccc4c3c2-c2ccc(OCCN3CCCC3)cc2)cc1`, for which the growth inhibition is 61.5% (inactive).
With `CSc1nc(SC)c2cnn(C3OC(CO)C(O)C3O)c2n1` (stereo not given), the growth inhibition was 33.4% (inactive).
As for `Cc1cc(C)c(CC(=O)NCC(=O)NN)c(C)c1`, the figure is -28.8% (inactive); as for `NNC(=O)CC(=O)Nc1ccccc1F`, -2.85% (inactive); as for `O=S1(=O)NC(=NC2CCCC2)c2ccccc21`, 1.15% (inactive).
As for `CC(=O)OC(C)C(=O)OCC1OC(OC(=O)C(C)OC(C)=O)C(OC(=O)C(C)OC(C)=O)C(OC(=O)C(C)OC(C)=O)C1OC(=O)C(C)OC(C)=O` (stereo not given), the figure is 7.95% (inactive); as for `COc1ccc(C(N)C(=O)O)cc1` (stereo not given), -10.9% (inactive).
As for `COc1cc(N2C(=O)CSC2=S)cc(OC)c1OC`, the figure is 23.4% (inactive).

The values are drawn from PubChem BioAssay (NCI).
